Results on 107 molecules are retold here after ChEMBL document CHEMBL3988442, “University of Dundee, Small-Polar-MMV Screening Library” (2021).

About 13,000 (27%) of roughly 48,000 compounds showed an effect of 50% or more. The list shows a part of the results.

The test system of this experiment is Wolbachia pipientis. Put plainly: Anti-Wolbachia Cell-Based Screen. The experiment is classed as functional. Further details: scale not given: in the data most compounds retested in dose-response had high values. As to conditions: 5 µM.
Consider `CNC(=O)CSc1cnn(CC(=O)Nc2cccc(Cl)c2C)c(=O)c1Cl`, for which the “Percent Effect” value is recorded as -42.51%. `CC(C)C1SCC(=O)Nc2c1cnn2-c1ccc(F)cc1` (configuration not stated): the “Percent Effect” value is 81.09%. The same measure for `CC(C(=O)N1CCCN(c2ccccc2C#N)CC1)n1cccn1` (configuration not stated): 129.1%; for `COc1cc(C)c(C(C)NC(=O)Nc2nnc(C)s2)cc1OC` (configuration not stated): -2.297%; for `Cc1cc(O)nc(C2CCCN(Cc3ccncc3)C2)n1` (configuration not stated): -8.016%. The same measure for `COc1c(C)cc(S(=O)(=O)NCC2CNCCOC2)cc1C` (configuration not stated): -7.949%.

With `O=C(NCCO)c1coc(CN2CCN(c3ccccc3F)CC2)n1`, the “Percent Effect” value is on record as 7.764%.

For `Cc1nn(C)c(N2CCOCC2)c1CNCc1ccoc1C`, the “Percent Effect” value is recorded as 153.8%. The same measure for `COCCNc1nc(-c2ccc(S(=O)(=O)N3CCCCC3)cc2)cs1`: 16.68%; for `O=C(c1cccc(S(=O)(=O)NCCc2cscn2)c1)N1CCOCC1`: -14.28%; for `Cc1nnsc1CN1C[C@H]2CC[C@@H]1CN(Cc1ccc(F)cc1)C2`: 24.86%. The same measure for `Cc1cc(N2CCc3c(ncn3C3CC3)C2)nc(N)n1`: 13.11%; for `NC(=O)NCC1CCCCN1C(=O)c1cccc(Cl)c1` (configuration not stated): 109.7%; for `COc1ccc(-c2csc(N)c2C#N)cc1OC`: -8.208%. With `O=C(c1ccc(CN2CCCC2)cc1)N1CCCC(n2cccn2)C1` (configuration not stated) the figure was 0.6704%.

Regarding `CC(C)Oc1ccc(CNC(=O)C2CCS(=O)(=O)C2)cn1` (configuration not stated), the “Percent Effect” value was 23.43%. With `Cc1cccc(C2(NCCCS(C)(=O)=O)CCCC2)c1` the figure was -2.725%; with `O=C(c1ccco1)N1CCC(n2nc(-c3cccs3)ccc2=O)CC1`, 64.54%; with `COCCN1CC(C(=O)N(C)Cc2cc(-c3cccnc3)no2)CC1=O` (configuration not stated), -16.5%. Consider `CCC(CCNCc1cnc(C2CCC2)s1)N1CCCC1=O` (configuration not stated), for which the “Percent Effect” value is given as 3.115%. The same measure for `COc1ccc(OC)c(NC(=O)N2CCCC2c2ccco2)c1` (configuration not stated): -3.414%; for `CC(C(=O)Nc1ccc(N2CCCCC2)nc1)n1cncn1` (configuration not stated): 95.56%. With `Fc1ccccc1C1NCCc2cc3c(cc21)OCCO3` (configuration not stated) the figure was 96.06%; with `CC(C)CN1CCc2[nH]cnc2C12CCN(C(=O)c1ccnn1C)CC2`, -2.92%. For the molecule `COc1cccc(OC)c1C(=O)NCC(c1cccn1C)N1CCCC1` (configuration not stated), the “Percent Effect” value stood at 106.6%. With `COc1ccc(C(=O)NC2CC2)c(OC2CCN(C(C)CO)CC2)c1` (configuration not stated) the figure was -4.273%. With `COCC(=O)N1CCCC1c1cc(N2CCN(C(C)=O)CC2)cc(C)n1` (configuration not stated) the figure was 110.9%; with `COc1ccc(-c2c(C)nn3c(=N)c(C#N)n[nH]c23)cc1`, 88.05%.

On to `c1csc(-c2cc(CN3CCN(c4cnccn4)CC3)no2)c1`, for which the “Percent Effect” value is -0.0676%.

On to `COc1ncc(CN2C[C@@H]3CC[C@@](O)(c4ccc(C)cn4)[C@@H]3C2)cn1.O=C(O)CC(O)(CC(=O)O)C(=O)O`, for which the “Percent Effect” value was found to be 114.7%.

For the molecule `Cc1csc2c(=O)n(CCN3CCNCC3)cnc12`, the “Percent Effect” value came to -1.772%. The same measure for `CCN1C[C@@H]2[C@@H](OC)CCN(C(=O)c3cc(C)nn3CC)[C@@H]2C1.O=C(O)C(F)(F)F`: -7.784%; for `CC(C)NC(=O)N1CCCC2(CCCCN2)C1` (configuration not stated): -45.21%. The same measure for `CC1(C)CNC(=O)c2nc(C3CCCN(C(=O)C4CC4)C3)[nH]c2C1` (configuration not stated): -1.543%. With `O=C1CCOC[C@]2(CN(Cc3ccccc3)C[C@H]2c2cccnc2)N1` the figure was 97.51%; with `CCC(CNC(=O)CNC(C)=O)Oc1cccc(F)c1` (configuration not stated), -13.27%; with `COc1ccc(S(=O)(=O)NC(=O)COC2CCCCC2)cc1C`, 99.33%.

Take `O=C(O)C(F)(F)F.O=C(c1ccsc1)N1C[C@@H]2CCN(c3cccnc3)C[C@@H]2C1`: the “Percent Effect” value is recorded as -7.879%.

Regarding `Cc1oc(-c2ccsc2)nc1CNCCn1cccn1`, the “Percent Effect” value was -19.09%. The same measure for `OC(CNc1nc(C2CCCC2)nc2c1CCNCC2)C(F)(F)F` (configuration not stated): -10.56%. With `CCOC(=O)N1CCC(Oc2ccc(C(F)(F)F)cn2)CC1` the figure was 91.75%; with `Cc1nc2ccccc2c(=O)n1CCC(=O)N1CCNC(=O)C1`, -8.423%; with `CC(=O)N1CC[C@H]2[C@H](C[C@@H](Cn3cncn3)N2c2nccs2)C1.O=C(O)C(F)(F)F`, 4.075%. The same measure for `C1CC(CN2C[C@H]3CC[C@@H]2CN(Cc2nnc(C4CC4)o2)C3)C1`: 1.497%; for `Cc1cncc(CN2CC[C@@](O)(CNC(=O)c3c[nH]cn3)[C@H](O)C2)c1`: 108.4%; for `COc1ccc(C(CC(=O)NCc2n[nH]c(N)n2)c2ccccc2)cc1` (configuration not stated): -21.33%. Consider `CC(=O)N1CCCN(CCCc2ccccc2)CC1`, for which the “Percent Effect” value was determined as -14.81%.

`Cc1cccc2ncnc(N3CCOC(C)C3)c12` (configuration not stated): the “Percent Effect” value is 0.1008%. For `CCOC(=O)c1ccc(Nc2ccc(OC)c(N3CCCC3=O)c2)nc1`, the “Percent Effect” value was -0.2575%. The same measure for `Cc1ccc(C(=O)NS(=O)(=O)c2ccccc2C)c(=O)[nH]1`: -8.925%; for `Cc1nc(O)cc(C2CCCN(C(=O)CN(C)c3ccccc3)C2)n1` (configuration not stated): 1.624%. With `CN(C(=O)CN1CCCC1c1cnn(C)c1)C(C)(C)C#N` (configuration not stated) the figure was 6.976%; with `COC[C@@H]1CC[C@H]2[C@H](CCN2S(=O)(=O)Cc2ccccc2)O1`, 24.17%. With `CC(C)(C(=O)N1CCC(C(N)=O)C1)c1ccccc1F` (configuration not stated) the figure was 2.701%; with `CCN(CC)C(=O)CCn1ncc2c(Cl)cccc21`, 18.4%.

In the case of `CCCN(C)CC1CCN(c2ccc(Br)c(C)n2)C1` (configuration not stated), the “Percent Effect” value was -15.16%. With `CC(=O)c1cccc(S(=O)(=O)N2CCC(c3n[nH]c(C)n3)CC2)c1` the figure was -14.04%; with `Cc1cccc(CN2CCCC3(CCN(C4CCSCC4)C3)C2=O)c1` (configuration not stated), -3.098%. As for `COc1cnc(N2C[C@@H](CN3CCOCC3)C[C@H](CO)C2)nc1`, the “Percent Effect” value is on record as 15.13%. Turning to `Cc1noc(C)c1CN1CCc2ncc(CN(C)C)n2CC1.O=C(O)C(F)(F)F.O=C(O)C(F)(F)F`, the “Percent Effect” value is on record as -8.609%.

Regarding `CC(C)OCCN1CCN(C(=O)c2cccc(-n3cccn3)n2)CC1`, the “Percent Effect” value was -4.895%.

On to `Cc1nn(C)c(C)c1C1CCCN1Cc1cn2ccsc2n1` (configuration not stated), for which the “Percent Effect” value is recorded as 7.69%.

For the molecule `COc1ccc(OCCNC(=O)c2ccc3c(=O)[nH][nH]c(=O)c3c2)cc1`, the “Percent Effect” value is recorded as 4.909%. Take `CCCc1n[nH]c(C2CN(Cc3ncc[nH]3)CCO2)n1` (configuration not stated): the “Percent Effect” value is 0.7755%. The same measure for `O=C(NCc1cccnc1)[C@@H]1C[C@@H]2CCN(c3ncc(F)cn3)C[C@@H]2O1.O=C(O)C(F)(F)F.O=C(O)C(F)(F)F`: 11.34%; for `COCC1CC2(CCN(C(=O)c3cccn3C)CC2)CN1C(C)C` (configuration not stated): -8.006%; for `COC(=O)CCC(=O)Nc1ccc(Br)c(C)n1`: -4.996%.

With `Cc1csc(N2CCCN(C(=O)C3(C#N)CCCCC3)CC2)n1`, the “Percent Effect” value turned out to be -2.808%. With `O=C(O)C(F)(F)F.O=C([C@@H]1COC[C@H]2CN(C3CCOCC3)C[C@H]21)N1CCCO1` the figure was 1.407%; with `CC(=O)c1ccc(N2CCCC(CO)(Cc3ccccc3F)C2)nc1` (configuration not stated), -130%; with `Cc1nccn1CCN(C)C(=O)c1cn(CC2CCCCC2)nn1`, 121.2%.

With `CCOc1ncccc1C(=O)N(C)Cc1ncc(C)c(OC)c1C`, the “Percent Effect” value was -9.581%. As for `O=C(COCc1ccccc1Cl)N1CCCC(n2ccnc2)C1` (configuration not stated), the “Percent Effect” value was 103.7%. Consider `OCC1CCCN1c1cc(NCc2ccsc2)ncn1` (configuration not stated), for which the “Percent Effect” value is given as 106%.

As for `CN(C)c1ccc(NC(=O)N2CCCCC2c2ncc[nH]2)cn1` (configuration not stated), the “Percent Effect” value is given as 3.844%.

Consider `O=C(Cc1ccc2c(c1)OCC2)Nc1nn[nH]n1`, for which the “Percent Effect” value is recorded as 216.7%.

In the case of `COc1ccc(CCC(=O)Nc2ccncc2C)cc1`, the “Percent Effect” value is recorded as 3.309%.

Consider `CN1CCN(C(=O)N2C[C@H]3CC[C@@H]2CN(Cc2ccccc2)C3)CC1`, for which the “Percent Effect” value is given as -20.32%. With `Cc1ccccc1CC(=O)N(C)C1CCCC1` the figure was -4.156%; with `CC(C)(CNC(=O)Nc1nccs1)N1CCOCC1`, -4.16%; with `Cc1ccc(CNC(=O)c2cc(CN3CCC(O)CC3)on2)s1`, -1.351%. In the case of `CCSc1ccc(C(C)NC(=O)CCS(C)(=O)=O)cc1` (configuration not stated), the “Percent Effect” value is -10.2%.

Turning to `C=C(C)CN(CC)Cc1nc(C)no1`, the “Percent Effect” value came to 10.24%. The same measure for `Cc1ncc(CC(=O)N2CCCC(COc3ccccc3F)C2)c(=O)[nH]1` (configuration not stated): 16.93%. Consider `Cc1ccccc1CSc1ncccc1C(=O)N(C)C`, for which the “Percent Effect” value stood at 111%. Turning to `CC(C)c1cc(C(=O)NCCN2CCCS2(=O)=O)n[nH]1`, the “Percent Effect” value is reported as -2.781%. With `Cc1ccc(NC(=O)Nc2cnc(N3CCN(C)CC3)nc2)cc1` the figure was 130.1%; with `COC(=O)C(c1cc(F)ccc1F)N(C)C(=O)c1csnn1` (configuration not stated), 3.05%; with `CCCc1cncnc1N1CCC(NCc2ccc(O)cc2)CC1`, -4.089%. The same measure for `Cc1nc(CN2CCOC(c3nc(C(C)C)n[nH]3)C2)oc1C` (configuration not stated): -6.661%; for `CC(C)c1noc(C(C)N2CCC(c3nc4ccccc4o3)CC2)n1` (configuration not stated): 1.795%. The same measure for `O=C(NCc1nc2ccccc2[nH]1)c1cnn2c1OCCC2`: 8.573%.

Take `Cc1noc(C2CCCN(C(=O)c3cc(Cl)c(Cl)n3C)C2)n1` (configuration not stated): the “Percent Effect” value was 3.125%. With `CN(C)C(=O)CN(C)C(=O)c1cnc(Cc2ccc(F)cc2)s1` the figure was -0.8881%; with `Cc1ncccc1Oc1nccnc1C1CCN(S(C)(=O)=O)CC1`, 120.9%.

As to `O=c1cc(-c2ccc(F)cc2)nc2n1CCCCC2`, the “Percent Effect” value amounted to 114%. In the case of `Cc1ncsc1CNC(=O)N1CCN(Cc2ccccc2)C[C@H]1C`, the “Percent Effect” value is recorded as 1.865%. The same measure for `O=S(=O)(c1ccccc1)N1C(CN2CCOCC2)[C@]2(O)CC[C@H]1CC2` (some centres not stated): 83.09%; for `CCC1=N[C@@]2(CC[C@@H]3CN(Cc4ccc(F)cc4)C[C@@H]32)C(=O)N1C.O=C(O)C(F)(F)F`: 103.7%; for `N#Cc1ccc(Cn2cncn2)c(F)c1`: -14.63%. Regarding `CCc1n[nH]c(C2CN(C(=O)Cc3cccs3)CCO2)n1` (configuration not stated), the “Percent Effect” value amounted to 122.2%.

Regarding `CCc1cc(CNC(=O)Nc2cc(F)cc(N3CCCC3)c2)on1`, the “Percent Effect” value is listed as -27.71%. On to `Cc1nc(C2CCCN(C(=O)c3cnc(C)s3)C2)no1` (configuration not stated), for which the “Percent Effect” value is given as -5.153%.

Consider `O=c1[nH]cc(N2CCCCC2)c(=O)[nH]1`, for which the “Percent Effect” value is 67.95%.

In the case of `O=C(c1ccc2[nH]cnc2c1)N1CCC(Oc2cccnc2)CC1`, the “Percent Effect” value is given as -0.01073%. With `COc1ccc(Br)cc1CCC(=O)N1CCCC(O)C1` (configuration not stated) the figure was -4.291%; with `Cc1ccc(CN2CCc3ncc(CNC(=O)C4CCC4)n3CC2)o1.O=C(O)C(F)(F)F`, 89.47%.
